The entries come from a sample that favours hits as a whole.
SF1 inhibitor: blocks the human nuclear receptor SF-1 | Q13285 | CHO-K1 Gal4-SF-1 LBD luciferase reporter | inhibition, % at 10 µM | 0.55% of 65,000 active | AID 525;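 active = inhibition above the mean inhibition of all tested compounds plus 3 SD, cut at about 48% in these data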
Target sequence (Q13285 whole entry, looked up, the tested form may be a part): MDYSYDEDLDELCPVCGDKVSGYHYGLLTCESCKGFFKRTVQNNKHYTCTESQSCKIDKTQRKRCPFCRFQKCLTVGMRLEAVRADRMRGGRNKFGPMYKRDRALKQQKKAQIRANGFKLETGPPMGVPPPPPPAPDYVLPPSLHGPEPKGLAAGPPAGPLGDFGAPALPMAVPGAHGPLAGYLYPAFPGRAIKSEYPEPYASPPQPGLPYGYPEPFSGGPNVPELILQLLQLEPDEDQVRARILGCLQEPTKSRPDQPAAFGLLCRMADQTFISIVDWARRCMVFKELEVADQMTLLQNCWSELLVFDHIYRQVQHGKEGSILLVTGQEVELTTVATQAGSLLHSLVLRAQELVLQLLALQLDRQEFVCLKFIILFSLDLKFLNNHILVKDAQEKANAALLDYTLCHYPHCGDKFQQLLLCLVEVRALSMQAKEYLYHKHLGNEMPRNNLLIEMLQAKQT
Numbers stand for hits.

For CCOC(=O)C1CCCN(c2nc(C)nc3c2oc2ccccc23)C1 (stereo not given) the results were SF1 inhibitor inactive.
For COc1cccc(OCCN2CCN(c3ncnc4c3cnn4-c3ccccc3)CC2)c1 the results were SF1 inhibitor inactive.
COc1ccccc1OCc1csc(NC(=O)c2ccco2)n1 was read as SF1 inhibitor inactive.
CCOc1ccc(NC(=O)CSc2nnc(C3CC3)n2N)cc1 was read as SF1 inhibitor inactive.
Screening Cc1ccccc1NS(=O)(=O)c1ccc(OCC(=O)N2CCCC2)cc1 returned SF1 inhibitor inactive.
Screening Cc1ccc(N2C(N)=NC(N)=NC23CCCC3)c(C)c1 returned SF1 inhibitor inactive.
`Nc1c(C(=O)Nc2ccc(Cl)cc2)oc2ccccc12` gave SF1 inhibitor inactive.
O=C(CCCc1cccs1)Nc1nc2c(s1)CCCC2 was read as SF1 inhibitor inactive.
For O=c1[nH]cnc2c1N1CCC2CC1 the results were SF1 inhibitor inactive.
C=CCN1C(c2ccc(OCC)cc2)=CS/C1=C(\C#N)c1nnc2n1CCCCC2 was read as SF1 inhibitor inactive.
Screening CC(=O)c1ccc(Nc2ncnc3c2oc2ccccc23)cc1 returned SF1 inhibitor inactive.
For N#CC(C(=O)OC1CCCCC1)c1nc2ccccc2nc1N1CCCCC1 (stereo not given) the results were SF1 inhibitor inactive.
`CC(=O)c1cccc(NC(=O)c2cc(C(C)C)on2)c1` gave SF1 inhibitor inactive.
Screening COc1ccc(-c2cc(C(=O)O)c(C)o2)cc1OC returned SF1 inhibitor 50.7.
Screening O=S(=O)(NCCSc1nnnn1-c1ccccc1)c1cccs1 returned SF1 inhibitor inactive.
Screening Cc1cccc(-c2nc(C#N)c(NC3CCCCC3)o2)c1 returned SF1 inhibitor inactive.
`CC(C)COC(=O)N(C)c1ccc(C(O)(C(F)(F)F)C(F)(F)F)cc1` gave SF1 inhibitor inactive.
Screening O=C(Oc1ccc2c(c1)OCO2)c1cc2c(s1)CCC2 returned SF1 inhibitor inactive.
For Cc1oc(-c2ccc3c(c2)OCCO3)cc1C(=O)O the results were SF1 inhibitor 80.7.
Screening Cc1cc(C)nc(NC2=NCC(=O)N2c2ccc3c(c2)OCCO3)n1 returned SF1 inhibitor inactive.
c1c2c(cc3sc(N4CCOCC4)nc13)OCO2 was read as SF1 inhibitor inactive.
O=C(CCOc1ccccc1)Nc1ccc(S(=O)(=O)N2CCCC2)cc1 was read as SF1 inhibitor inactive.
`c1csc(CNc2ncnc3sccc23)c1` gave SF1 inhibitor 51.
Screening COCCn1c(SCCN2CCCCC2)nc2ccccc2c1=O returned SF1 inhibitor inactive.
CN(Cc1ccco1)C(=O)c1ccc(N2CCCC2=O)cc1 was read as SF1 inhibitor inactive.
`COc1ccc2[nH]c(=O)c(CN(C(=O)C3CCCO3)c3cccc(C)c3)cc2c1` (stereo not given) gave SF1 inhibitor inactive.
For c1ccc(-n2c(Cc3cn4ccsc4n3)nnc2N2CCOCC2)cc1 the results were SF1 inhibitor inactive.
C(=N\n1cnnc1)/c1cn(Cc2ccccc2)c2ccccc12 was read as SF1 inhibitor inactive.
`Cc1cc(C)nc(NCC(O)CNc2ccccc2Cl)n1` (stereo not given) gave SF1 inhibitor inactive.
Screening Cc1ccc(-c2ccc(OCC(=O)N3CCOCC3)cc2)cc1 returned SF1 inhibitor inactive.
For Cc1ccc(N2C(=O)c3ccccc3C2O)nc1 (stereo not given) the results were SF1 inhibitor 56.
`CC(C)(C)NC(=O)CSc1nnc(Cc2ccc3c(c2)OCO3)n1C1CCCCC1` gave SF1 inhibitor inactive.
Screening O=C(CCNc1ccccc1)c1ccc2c(c1)OCO2 returned SF1 inhibitor inactive.
Screening Cc1ccc(-n2ncc3c(=O)n(CC(=O)NCc4ccco4)cnc32)cc1C returned SF1 inhibitor inactive.
COc1ccc(CCNc2ncnc3c2oc2ccccc23)cc1OC was read as SF1 inhibitor 72.5.
`O=C(Nc1nc2cc3c(cc2s1)OCO3)C1=COCCO1` gave SF1 inhibitor 62.
Screening CCc1nc(NCc2ccccn2)c2oc3ccccc3c2n1 returned SF1 inhibitor inactive.
`CCc1nn2cc(-c3ccccc3)nc2s1` gave SF1 inhibitor 69.
For COC(=O)c1ccc(NC(=O)c2ccc3c(c2)OCO3)cc1 the results were SF1 inhibitor inactive.
Screening CCN1CCN(CNC(=O)c2cnccn2)CC1 returned SF1 inhibitor inactive.
Screening CCc1nc(C)c(-c2ccccc2)c(=O)[nH]1 returned SF1 inhibitor inactive.
Clc1cc(Cl)c2nc(N3CCOCC3)sc2c1 was read as SF1 inhibitor inactive.
Screening Oc1ccc(-c2nnc(SCC3CCCCC3)o2)cc1 returned SF1 inhibitor inactive.
Screening CCN(CC)c1ccc(-c2nn3c(-c4cccnc4)nnc3s2)cc1 returned SF1 inhibitor inactive.
Screening N#CC1=C(N)C(C#N)(C#N)[C@H](c2ccncc2)[C@H]2CN(C(=O)OCc3ccccc3)CC=C12 returned SF1 inhibitor 48.4.
For Cc1cc(Nc2ccc(F)cc2F)n2ncnc2n1 the results were SF1 inhibitor inactive.
For COCCCN(C(C)=O)c1nc(-c2ccc(OC)cc2)cs1 the results were SF1 inhibitor inactive.
CN(c1ccc(C(=O)Nc2ccccc2C(F)(F)F)cc1)S(C)(=O)=O was read as SF1 inhibitor inactive.
For c1ccc(OCCOc2ncnc3sccc23)cc1 the results were SF1 inhibitor inactive.
Fc1ccc2[nH]c3c(N4CCN(c5ccccc5)CC4)ncnc3c2c1 was read as SF1 inhibitor 60.
CC(=O)c1c(C)[nH]c(C(=O)Nc2ccc3c(c2)OCCO3)c1C was read as SF1 inhibitor inactive.
`Cc1ccc2oc3c(c(=O)c2c1)C(c1cccc(O)c1)N(c1ccccn1)C3=O` (stereo not given) gave SF1 inhibitor inactive.
For COc1cccc(Cn2c(-c3nonc3N)nc3ccccc32)c1 the results were SF1 inhibitor inactive.
Screening Cc1ccc(-c2csc3ncnc(Sc4nnc(CN5CCCCCC5=O)o4)c23)cc1 returned SF1 inhibitor 71.
COc1cccc(N2CCN(c3ncnc4c3[nH]c3ccccc34)CC2C)c1 (stereo not given) was read as SF1 inhibitor 85.
Cc1occc1-c1nnc(SCC(=O)NCc2ccco2)n1CC(C)C was read as SF1 inhibitor inactive.
`CC(C)(C)c1ccc(-c2conc2N)cc1` gave SF1 inhibitor inactive.
O=C(Nc1ccc2c(c1)OCO2)c1cnn2cccnc12 was read as SF1 inhibitor inactive.
Cc1nc(NCCc2cnc[nH]2)c2oc3ccccc3c2n1 was read as SF1 inhibitor inactive.
C=CCN(C(=O)Cn1nnc2ccccc21)C(C(=O)NCCOC)c1ccc(OC)cc1OC (stereo not given) was read as SF1 inhibitor inactive.
O=C1c2ccccc2C(=O)C1c1ccc2ccccc2n1 was read as SF1 inhibitor 72.
For O=C(/C=C\Nc1cccc(F)c1)c1ccc2c(c1)OCO2 the results were SF1 inhibitor 58.
For COc1ccc(-n2c(=S)[nH]c3cc(C(=O)NCCCN4CCCC4=O)ccc3c2=O)cc1 the results were SF1 inhibitor inactive.
`CCCCOc1ncnc2c1[nH]c1ccc(F)cc12` gave SF1 inhibitor 50.
For CCc1nnc2c3cnn(-c4ccc(C)c(C)c4)c3ncn12 the results were SF1 inhibitor inactive.
CCC(=O)Nc1nc2ccc3nc(C)sc3c2s1 was read as SF1 inhibitor inactive.
For CCOC(=O)C1CCN(Cc2ccc(O)c3ncccc23)CC1 the results were SF1 inhibitor 76.9.
For COc1ccc(CCNc2nc(C)nc3c2oc2ccccc23)cc1OC the results were SF1 inhibitor 57.9.
